The whole screen tested about 1,800 compounds, of which about 1,400 (78%) were called active. Inconclusive results (about 2%) are left out.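 The calls were made as follows: active = fitted curve crossing a set activation limit at or below the highest valid dose tested; inconclusive = flat fit at 30 to 70% activation, or poor fit; inactive = the rest, including signal decreases.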 So high a share suggests a set chosen from earlier hits. Not all results are given here. Measured potencies and affinities stand elsewhere.
Assay: blockers of NLG process in reporter cells – D54 ERlucT cells, luminescence, cherry-picks, dose response (AID 624491);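 also: signal gain reflects blocked N-linked glycosylation of a luciferase reporter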
Details: D54 ERlucT glycosylation luciferase reporter, 24 h, 100% = twice neutral-control luminescence; series mostly up to 19.5 µM; activation (NLG inhibition): at the top concentration

Row | Structure (SMILES) | activation (NLG inhibition)
1 | COc1cc(-c2cc(-c3ccc(O)cc3)nc(N)c2C#N)ccc1O | 32.1% (inactive)
2 | COc1ccccc1-c1cc(NC=O)c2ncc(-c3cccc(C(C)=O)c3)n2c1 | -5.59% (inactive)
3 | COC(=O)c1cccc(NS(=O)(=O)c2ccc(OC)cc2)c1C | 34.1% (inactive)
4 | O=C(CC1Sc2ccccc2NC1=O)NNc1cccc(Cl)c1Cl (stereo not drawn) | 12% (inactive)
5 | Cc1c(O)cc2c(c1O)C(=O)CC(c1ccccc1)O2 (stereo not drawn) | 17.8% (inactive)
6 | CCc1nc(SCC(=O)c2ccc3c(c2)OCCO3)c2ccccc2n1 | 10.9% (inactive)
7 | Cc1ccc(C(C)C)c(OCc2nnc(SCC(=O)Nc3ncc(C)s3)n2C)c1 | 45% (inactive)
8 | COc1ccc(/C=C2\N=C(c3ccccc3Cl)NC2=O)cc1 | 20.3% (inactive)
9 | CCc1ccc(OCC(=O)Nc2ccncc2)c(Br)c1 | 7.78% (inactive)
10 | O=C(/C=C/c1cccnc1)c1ccc([N+](=O)[O-])cc1 | -16% (inactive)
11 | NC1=NC(c2ccc(Cl)cc2)C(C(=O)c2ccccc2)N1 (stereo not drawn) | 51.4% (inactive)
12 | COc1ccc(S(=O)(=O)Nc2cccc3ccc(O)cc23)cc1 | 29.7% (inactive)
13 | O=C(CCN1C(=O)/C(=C\c2ccccc2)SC1=S)N1CCCCC1 | -1.63% (inactive)
14 | Cc1ccc(CNC(=O)Cc2ccc(-n3c(=O)[nH]c4ccsc4c3=O)cc2)cc1 | 35.2% (inactive)
15 | CCOc1ccc(-n2c(C)cc(C(=O)CCl)c2C)cc1 | 25.7% (inactive)
16 | COC(=O)c1c(NC(=O)CN2C(=O)NC3(CCC(C)CC3)C2=O)sc2c1CCC2 (stereo not drawn) | 17% (inactive)
17 | COC(=O)CNC(c1ccccc1Cl)c1cc(Br)ccc1NC(=O)CCN1CCOCC1 (stereo not drawn) | -5.06% (inactive)
18 | COc1ccc(CC(=O)Nc2ccc(-c3ccc4nnc(C)n4n3)cc2)cc1OC | 4.46% [at 5 µM] (inactive)
19 | N#CCC(CNc1ncc(C(F)(F)F)cc1Cl)OC(=O)c1ccc(Cl)cc1Cl (stereo not drawn) | 18.6% (inactive)
20 | Cc1cccn2c(=O)c3cc(C(=O)N4CCCCC4)sc3nc12 | -15% [at 5 µM] (inactive)
21 | COc1ccc(-c2oc3cc(O)c(OC)c(O)c3c(=O)c2OC)cc1 | 58% (inactive)
22 | Cc1cccc(N2C(=O)CC(N3CCN(C(=O)c4ccccc4)CC3)C2=O)c1 (stereo not drawn) | -1.39% (inactive)
23 | CC1=C(n2ccnc2)CCC1=O | 37.6% (inactive)

Row | Structure (SMILES) | activation (NLG inhibition)
24 | O=C1CCCC2=C1C(c1ccc(Cl)cc1)n1c(s/c(=C\c3ccc4ccncc4c3)c1=O)=N2 (stereo not drawn) | 28% (inactive)
25 | Nc1c(N(CCC2=CCCCC2)C(=O)COc2ccc(F)cc2)c(=O)[nH]c(=O)n1Cc1ccccc1 | 62.4% (inactive)
26 | O=c1cc(N2CCN(c3ccccc3Cl)CC2)[nH]c(=O)n1Cc1ccc(F)cc1 | 25% (inactive)
27 | O=C(N/N=C/c1ccc2c(c1)OCO2)c1cccc2ccccc12 | 10.1% (inactive)
28 | CC(C)(C)c1ccc(C(=O)NNC(=O)c2cccc(Br)c2)cc1 | 818% (inactive)
29 | COc1cccc(/C=N/NC(=O)c2[nH]nc3c2CCc2ccccc2-3)c1 | 5.49% (inactive)
30 | COc1ccc(/C=C/C(=O)c2ccc3c4c(cccc24)CC3)cc1OC | -43.1% (inactive)
31 | COc1ccc(NC(=O)c2cnc(SC)nc2)cc1 | 75.1% (inactive)
32 | COc1ccc(/C=C/C(=O)c2c(O)cc(OC)cc2OC)cc1 | 40.4% (inactive)
33 | CCN(CC)Cc1cc(Nc2c3ccccc3nc3c4ccccc4n(C)c23)cc(CN(CC)CC)c1O | 49.9% (inactive)
34 | CCOC(=O)c1c(C)[nH]c(-c2csc(N)n2)c1C | 20.4% (inactive)
35 | CCOC(=O)c1[nH]c(C)c(C(=O)Nc2cc(Cl)ccc2C)c1C | 14.7% (inactive)
36 | CCOC(=O)c1[nH]c(COC(=O)CCOc2ccccc2OC)c(C(=O)OCC)c1C | 12.1% (inactive)
37 | CCN(CC)c1ccc(C(=O)n2cnc3ccccc32)cc1 | 16.8% (inactive)
38 | CC(=O)N1c2ccccc2C(=O)C1N(C)c1ccc(C)cc1 (stereo not drawn) | -0.122% (inactive)
39 | COCCNc1nc(-c2ccccc2CO)c2sc(-c3ccccc3)cc2n1 | 16.9% (inactive)
40 | CCOC(=O)c1ccc(-n2cccc2/C=C2\NC(=O)NC2=O)cc1 | 19.5% (inactive)
41 | O=C(N/N=C\c1cccnc1)c1cc(-c2ccccc2)nc2c(Cl)cccc12 | 33.7% (inactive)
42 | O=C(/C=C/c1ccc([N+](=O)[O-])s1)N1CCCCC1 | -28.1% (inactive)
43 | CCN(c1ccccc1)S(=O)(=O)c1ccc(C(=O)NC2CCN(Cc3ccccc3)CC2)cc1 | 16.6% (inactive)
44 | Cc1nnc2n(c1=O)N=C(c1ccc(Cl)cc1)CS2 | -6.13% (inactive)
45 | O=C(CN1C2=NCCCN2c2ccccc21)c1ccc([N+](=O)[O-])cc1 | 36% (inactive)
46 | CC(C)(C)S(=O)N1Cc2cc(C(=O)NCC(F)(F)F)nc(-c3cccc(-c4cccc(F)c4)c3)c2[C@@H]1CCO (stereo partly drawn) | -12.7% (inactive)

Row | Structure (SMILES) | activation (NLG inhibition)
47 | Cc1cnc(C(=O)OCC(=O)NC2CCCCCCC2)cn1 | 16.8% (inactive)
48 | Cc1ccc(-c2nn(-c3ccccc3)cc2NC(=O)CCl)cc1 | -46.9% (inactive)
49 | COc1ccccc1NC(=O)Cn1nnc(-c2ccccc2NC(=O)c2ccco2)n1 | 45.5% (inactive)
50 | CCc1cccc(NC(=O)CN2C(=O)NC3(CCCCCCC3)C2=O)c1 | 34% (inactive)
51 | O=C(CN1C(=O)NC2(CCCCC2)C1=O)Nc1ccc2c(c1)CCC2 | 44.6% (inactive)
52 | Cc1ccc(C)c(N2CCN(S(=O)(=O)c3ccc(-c4ccc(=O)[nH]n4)o3)CC2)c1 | 86.2% (inactive)
53 | Cn1cnc([N+](=O)[O-])c1Oc1ccc2ccccc2c1 | 1.95% (inactive)
54 | CCn1c(=O)cc(C(=O)OC)sc1=Nc1ccc(F)c(F)c1 | 26% (inactive)
55 | O=C1c2cccc3c([N+](=O)[O-])ccc(c23)C(=O)N1CC1CCCO1 (stereo not drawn) | 16.3% (inactive)
56 | O=c1cc(-c2ccccc2)[nH]n1-c1nc2ccccc2[nH]1 | -34.9% (inactive)
57 | Nc1cc2c(cc1Br)-c1c(C(=O)O)cccc1C2O (stereo not drawn) | 8.32% (inactive)
58 | O=C(COc1ccc(/C=N/NC(=O)c2cc3ccccc3o2)cc1Br)Nc1ccccc1 | 103% (inactive)
59 | CO/N=C/c1ccc(OC)c(Oc2nc(OC)cc(OC)n2)c1 | 60.6% (inactive)
60 | CCCCCC[n+]1ccccc1/C=C/c1ccc(N(C)C)cc1 | 5.17% (inactive)
61 | CCC1=Nc2cc(C(=O)NCc3ccco3)ccc2Sc2ccc(Cl)cc21 | 50.7% [at 5 µM] (inactive)
62 | Cc1nnc2ccc(-c3ccc(NC(=O)c4ccco4)cc3)nn12 | 61.9% (inactive)
63 | O=C(COc1ccc(/C=N/NC(=O)c2cc3ccccc3o2)cc1Cl)Nc1ccccc1 | -67.6% (inactive)
64 | COc1ccc(NC(=O)CSc2nc3ccsc3c(=O)n2Cc2ccccn2)c(OC)c1 | 9.56% (inactive)
65 | COc1cc(Nc2c3ccccc3nc3ccccc23)cc(OC)c1OC | -81.2% (inactive)
66 | CCn1cc2nc(SCC(=O)Nc3ccc(OC)cc3OC)n(Cc3ccc(OC)cc3)c(=O)c2n1 | -4.31% (inactive)
67 | CC(=O)c1ccc(Nc2c3c(nc4ccccc24)CCCC3)cc1 | 52.1% (inactive)
68 | COC(=O)c1cccc(Nc2c3c(nc4ccccc24)CCC3)c1 | 39.7% (inactive)
